Experimental findings from PubChem BioAssay (NCATS) are described below.

SMILES strings stand for the structures. Results filed as inconclusive are left out. Calls of active or inactive are those of the source. Unless noted, calls follow the shape of the dose curve; as a rule, active = well fitted curve in the direction sought with a large enough effect; inconclusive = small, poorly fitted or top-dose-only effect, or another doubt; inactive = no such curve, though single readings can be large; an effect the other way counts as inactive or inconclusive.

Experiment [1] can be described thus: qHTS assay for measurement of the activity of small molecule inhibitors on Zika virus induced Caspase-3 activity in human iPSC derived neural progenitor cells (hNPCs) (AID 1224857). Also: nearly all actives have a fitted effect of over 65% in size. An outline of the steps: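 Zika virus (2 FFU/cell) infection of human iPSC-derived NPCs, 6 h, following 1 h compound preincubation. Read-out: Caspase-Glo 3/7 luminescence.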
Background: In qHTS, concentration-response curves come from the screen itself.

The nature of experiment [2]: qHTS assay for measurement of the activity of small molecule inhibitors on Zika virus induced Caspase-3 activity in human astrocytoma cells (AID 1224859). An outline of the steps: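 Caspase activation in ZIKV-infected SNB-19 cells (2 FFU/cell, 6 h) measured by Caspase-Glo 3/7 luminescence after 30 min RT; compound pre-incubated 1 h; normalised to uninfected and infected controls.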

A short description of experiment [3]: P-glycoprotein substrates identified in KB-3-1 adenocarcinoma cell line, qHTS therapeutic library screen (AID 1346986). Also: nearly all actives have a fitted effect of over 60% in size.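 Also: potency is read from the fitted curve at half-maximal effect; potency is for cytotoxicity meaning loss of cell viability.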 An outline of the steps: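 Viability by CellTiter-Glo after 72 h compound exposure at 37 degree C, 5% CO2. Cytotoxic call: curve class -1.1 to -2.4, maximum response >50%, AC50 < 10 uM, compared across KB-3-1 and P-gp-overexpressing KB-8-5-11.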

Experiment [4] can be described thus: NS1 protein of Zika virus - qHTS assay to identify small molecule inhibitors in human HEK 293 cells (AID 1347053). Also: series mostly up to about 46 µM; nearly all actives have a fitted effect of over 55% in size. An outline of the steps:
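TR-FRET signal from two anti-ZIKV NS1 antibodies quantified NS1 in HEK 293 cells 24 h after MR766 infection at MOI = 0.5; compounds were added 1 h before virus. Uninfected cells and infected cells defined the NS1 normalization range.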

The target in experiment [5] is T1, Tyrosine-protein phosphatase non-receptor type substrate 1 (Homo sapiens) + Leukocyte surface antigen CD47 (Homo sapiens) (UniProt P78324+Q08722). The experiment can be described thus: CD47-SIRPalpha protein protein interaction - Alpha assay qHTS validation (AID 1347059).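 Also: bead proximity luminescence from CD47 binding SIRPalpha after compound preincubation with SIRPalpha.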 An outline of the steps:
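SIRPalpha-biotin 25 nM + cpd, 30 min RT, dark; add CD47-His 12.5 nM, 30 min; add Ni-NTA/SAV beads 10 ug/mL, 30 min; AlphaScreen. Buffer PBS pH 7.4 + 0.05% IGEPAL CA-630. Non-biotinylated SIRPalpha as control inhibitor.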

Experiment [6] has as its target Parathyroid hormone/parathyroid hormone-related peptide receptor (Homo sapiens) (UniProt Q03431). The experiment can be described thus: qHTS for PTHR1 Agonists: Optimization Screen against the NCGC LOPAC library (AID 1347079).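 Also: GloSensor cAMP luminescence in HEK-293 GP2 cells expressing human PTHR1 with IBMX.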 Also: potency is read from the fitted curve at half-maximal effect. An outline of the steps:
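Signal increase flags agonism. GP2 cells, derived from HEK-293, express human PTHR1 and a GloSensor cAMP construct.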

In experiment [7] the target is N-terminal Xaa-Pro-Lys N-methyltransferase 1 (Homo sapiens) (UniProt Q9BV86). The experiment can be described thus: qHTS Assay for Inhibitors of N-terminal methyltransferase 1 (NTMT1): LOPAC validation of the NTMT1 SAHH-coupled ThioGlo3 Assay (AID 1347143).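 Also: SAH from peptide methylation measured as thiol fluorescence via SAHH coupling and ThioGlo3; nearly all actives have a fitted effect of over 70% in size.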 Also: potency is read from the fitted curve at half-maximal effect. An outline of the steps:
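Steps: dispense 125nM NTMT1; pin-transfer test compounds at several concentrations, with 1uM RCC1-6 peptide as control; incubate 1 min; start with reagent holding 100uM SAM, 10uM SAHH, 15uM ThioGlo3; read at 0 and 30 min.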

In experiment [8] the test system is Zika virus NS2B-NS3 protease (unlinked). Put plainly: Optimization of GU AMC qHTS for Zika virus inhibitors: Unlinked NS2B-NS3 protease assay (AID 1347151). Also: nearly all actives have a fitted effect of over 80% in size. Also: potency is read from the fitted curve at half-maximal effect. An outline of the steps:
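Unlinked protease (25 nM final); buffer 10 mM Tris-HCl pH 8.0 + 0.01% Tween 20; AMC substrate; 15 min RT, dark; Δfluorescence normalized to no-inhibitor/no-enzyme controls; 4-parameter Hill fit.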

A short description of experiment [9]: P-glycoprotein substrates identified in KB-8-5-11 adenocarcinoma cell line, qHTS therapeutic library screen (AID 1346987). Also: nearly all actives have a fitted effect of over 65% in size. Also: potency is read from the fitted curve at half-maximal effect. An outline of the steps:
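In this qHTS, P-gp-rich KB-8-5-11 cells received library compounds across a concentration range. Viability was quantified by luminescence after 72 h at 37 degree C.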

The nature of experiment [10]: Natriuretic polypeptide receptor (hNpr1) antagonism - Pilot counterscreen GloSensor control cell line (AID 1347045; calls by dose curve; also: series mostly up to about 38 µM). An outline of the steps: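 HEK293 cGMP-sensor cells; 2% GloSensor reagent 2 h RT; LOPAC compounds in 1:5 titrations 30-50 min; 50 uM SNP 20 min; luminescence pre-read and post-read.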
The target of experiment [11] is Atrial natriuretic peptide receptor 1 (Homo sapiens) (UniProt P16066). Put plainly: Natriuretic polypeptide receptor (hNpr1) antagonism - Pilot screen (AID 1347049; calls by dose curve;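 also: agonist-evoked cGMP luminescence read 20 min after hNppA addition; series mostly up to about 58 µM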). An outline of the steps:
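cGMP-sensor HEK293/hNpr1 cells, 1500/well, plated overnight at 37C. 2% GloSensor reagent, 2 h RT. Compound (23 nL pin transfer) 30 min RT, baseline luminescence pre-read. 0.1 nM hNppA, 20 min RT, post-read.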

Experiment [12] has as its target Atrial natriuretic peptide receptor 2 (Homo sapiens) (UniProt P20594). The experiment can be described thus: Natriuretic polypeptide receptor (hNpr2) antagonism - Pilot subtype selectivity assay (AID 1347050; calls by dose curve). An outline of the steps:
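Luminescence from a genetically encoded cGMP luciferase biosensor in hNpr2-expressing HEK293 cells is read before and 20 min after adding 1 nM hNppC. Test compounds, in interplate 1:5 titrations, are added 30-50 min ahead of the agonist.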

Experiment [13] deals with T1, Tyrosine-protein phosphatase non-receptor type substrate 1 (Homo sapiens) + Leukocyte surface antigen CD47 (Homo sapiens). Put plainly: CD47-SIRPalpha protein protein interaction - LANCE assay qHTS validation (AID 1347057; active = well fitted curve in the direction sought with a large enough effect in the signal ratio, with a control signal flat, not every such curve was filed as active; the % refers to the signal ratio; also: series mostly up to about 38 µM). An outline of the steps: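 Inhibition of soluble CD47/SIRPalpha ectodomain association by titrated compounds, measured as 665/615 nm time-resolved FRET ratio after sequential 30 min room-temperature incubations.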
In general terms: Time-resolved FRET reads energy transfer from a long-lived donor to a nearby acceptor.

The target is the same in experiment [14]. The experiment can be described thus: CD47-SIRPalpha protein protein interaction - HTRF assay qHTS validation (AID 1347058; active = well fitted curve in the direction sought with a large enough effect in the signal ratio, not every such curve was filed as active; the % refers to the signal ratio; also: series mostly up to about 38 µM). An outline of the steps: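 Soluble extracellular domains (6His-CD47, Avi-tag-biotinylated SIRPalpha) in PBS pH 7.4 with 0.05% IGEPAL CA-630. Compounds were preincubated 30 min at RT with CD47 and anti-His-Eu, then SIRPalpha and SAV-XL665 were added. TR-FRET 665/615 ratio.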

Chain of Parathyroid hormone/parathyroid hormone-related peptide receptor (Homo sapiens) (Q03431 whole entry, looked up): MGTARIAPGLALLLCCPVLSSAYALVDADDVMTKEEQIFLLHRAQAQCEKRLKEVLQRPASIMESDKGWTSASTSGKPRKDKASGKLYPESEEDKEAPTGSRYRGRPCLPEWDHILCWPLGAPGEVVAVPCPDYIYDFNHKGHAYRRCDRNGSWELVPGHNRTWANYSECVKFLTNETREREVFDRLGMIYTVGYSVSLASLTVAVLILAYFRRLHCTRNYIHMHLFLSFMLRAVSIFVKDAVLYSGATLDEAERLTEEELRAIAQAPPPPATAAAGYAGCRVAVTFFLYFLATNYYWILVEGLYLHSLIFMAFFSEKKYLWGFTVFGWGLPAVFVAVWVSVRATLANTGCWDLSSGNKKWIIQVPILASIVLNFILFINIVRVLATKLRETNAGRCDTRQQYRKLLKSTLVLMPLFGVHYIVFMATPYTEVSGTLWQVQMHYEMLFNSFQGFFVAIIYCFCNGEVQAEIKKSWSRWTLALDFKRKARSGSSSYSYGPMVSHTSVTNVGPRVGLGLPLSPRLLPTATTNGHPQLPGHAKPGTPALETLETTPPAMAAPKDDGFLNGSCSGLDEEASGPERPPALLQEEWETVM
Chain of N-terminal Xaa-Pro-Lys N-methyltransferase 1 (Homo sapiens) (Q9BV86 whole entry, looked up): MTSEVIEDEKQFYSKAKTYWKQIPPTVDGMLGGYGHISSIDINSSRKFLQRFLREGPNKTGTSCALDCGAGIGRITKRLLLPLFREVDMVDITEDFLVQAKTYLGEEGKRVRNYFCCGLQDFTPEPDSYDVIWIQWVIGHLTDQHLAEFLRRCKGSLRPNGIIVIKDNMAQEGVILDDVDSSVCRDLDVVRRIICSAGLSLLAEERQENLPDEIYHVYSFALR
Chain of Atrial natriuretic peptide receptor 1 (Homo sapiens) (P16066 whole entry, looked up): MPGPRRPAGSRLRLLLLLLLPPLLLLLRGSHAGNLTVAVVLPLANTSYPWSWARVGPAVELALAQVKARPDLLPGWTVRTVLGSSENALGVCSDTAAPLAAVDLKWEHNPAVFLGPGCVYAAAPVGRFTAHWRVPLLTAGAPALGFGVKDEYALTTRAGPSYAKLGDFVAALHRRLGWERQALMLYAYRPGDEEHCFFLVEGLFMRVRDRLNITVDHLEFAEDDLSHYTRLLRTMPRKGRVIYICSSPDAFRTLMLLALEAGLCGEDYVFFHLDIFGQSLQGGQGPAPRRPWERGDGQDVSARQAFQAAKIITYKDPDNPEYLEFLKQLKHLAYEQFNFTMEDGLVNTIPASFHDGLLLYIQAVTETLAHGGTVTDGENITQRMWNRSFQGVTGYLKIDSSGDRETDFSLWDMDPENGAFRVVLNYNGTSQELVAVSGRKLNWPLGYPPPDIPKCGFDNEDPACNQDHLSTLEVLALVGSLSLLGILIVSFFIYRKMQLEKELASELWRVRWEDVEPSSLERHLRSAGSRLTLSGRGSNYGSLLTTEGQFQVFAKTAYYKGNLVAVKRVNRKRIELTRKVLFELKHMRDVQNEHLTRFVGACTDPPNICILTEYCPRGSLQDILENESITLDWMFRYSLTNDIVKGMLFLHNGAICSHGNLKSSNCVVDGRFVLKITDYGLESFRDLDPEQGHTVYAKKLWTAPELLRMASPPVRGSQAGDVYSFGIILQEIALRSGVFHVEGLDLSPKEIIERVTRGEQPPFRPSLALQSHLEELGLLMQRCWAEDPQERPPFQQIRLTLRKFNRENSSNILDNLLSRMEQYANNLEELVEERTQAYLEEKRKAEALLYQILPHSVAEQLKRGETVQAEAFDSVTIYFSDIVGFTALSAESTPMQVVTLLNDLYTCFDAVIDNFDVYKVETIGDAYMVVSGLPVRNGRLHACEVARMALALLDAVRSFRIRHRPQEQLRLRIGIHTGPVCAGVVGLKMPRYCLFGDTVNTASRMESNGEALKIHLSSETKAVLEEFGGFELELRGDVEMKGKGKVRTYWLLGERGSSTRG
T1 sequence (P78324 whole entry, looked up): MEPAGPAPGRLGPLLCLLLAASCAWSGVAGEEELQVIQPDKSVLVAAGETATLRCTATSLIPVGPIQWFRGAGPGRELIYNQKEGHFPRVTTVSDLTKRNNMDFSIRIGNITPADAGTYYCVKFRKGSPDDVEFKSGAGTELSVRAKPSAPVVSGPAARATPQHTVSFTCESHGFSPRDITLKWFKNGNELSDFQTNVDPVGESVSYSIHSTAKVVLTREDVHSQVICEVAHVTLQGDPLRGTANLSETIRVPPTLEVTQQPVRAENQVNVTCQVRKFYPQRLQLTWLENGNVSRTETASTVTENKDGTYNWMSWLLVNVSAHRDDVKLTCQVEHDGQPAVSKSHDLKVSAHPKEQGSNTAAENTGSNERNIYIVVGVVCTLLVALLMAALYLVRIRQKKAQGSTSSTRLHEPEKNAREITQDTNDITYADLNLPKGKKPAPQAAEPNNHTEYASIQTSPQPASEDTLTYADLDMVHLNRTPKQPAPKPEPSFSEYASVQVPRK
T1 sequence (Q08722 whole entry, looked up): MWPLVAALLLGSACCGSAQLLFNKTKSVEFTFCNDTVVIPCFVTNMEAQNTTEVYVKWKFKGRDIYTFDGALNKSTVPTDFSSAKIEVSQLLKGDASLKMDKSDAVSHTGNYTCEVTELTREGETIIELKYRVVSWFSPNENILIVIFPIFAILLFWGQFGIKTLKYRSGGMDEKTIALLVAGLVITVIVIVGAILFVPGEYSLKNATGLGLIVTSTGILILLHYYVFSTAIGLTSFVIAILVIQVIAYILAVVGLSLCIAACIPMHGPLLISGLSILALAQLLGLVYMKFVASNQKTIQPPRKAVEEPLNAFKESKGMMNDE
Chain of Atrial natriuretic peptide receptor 2 (Homo sapiens) (P20594 whole entry, looked up): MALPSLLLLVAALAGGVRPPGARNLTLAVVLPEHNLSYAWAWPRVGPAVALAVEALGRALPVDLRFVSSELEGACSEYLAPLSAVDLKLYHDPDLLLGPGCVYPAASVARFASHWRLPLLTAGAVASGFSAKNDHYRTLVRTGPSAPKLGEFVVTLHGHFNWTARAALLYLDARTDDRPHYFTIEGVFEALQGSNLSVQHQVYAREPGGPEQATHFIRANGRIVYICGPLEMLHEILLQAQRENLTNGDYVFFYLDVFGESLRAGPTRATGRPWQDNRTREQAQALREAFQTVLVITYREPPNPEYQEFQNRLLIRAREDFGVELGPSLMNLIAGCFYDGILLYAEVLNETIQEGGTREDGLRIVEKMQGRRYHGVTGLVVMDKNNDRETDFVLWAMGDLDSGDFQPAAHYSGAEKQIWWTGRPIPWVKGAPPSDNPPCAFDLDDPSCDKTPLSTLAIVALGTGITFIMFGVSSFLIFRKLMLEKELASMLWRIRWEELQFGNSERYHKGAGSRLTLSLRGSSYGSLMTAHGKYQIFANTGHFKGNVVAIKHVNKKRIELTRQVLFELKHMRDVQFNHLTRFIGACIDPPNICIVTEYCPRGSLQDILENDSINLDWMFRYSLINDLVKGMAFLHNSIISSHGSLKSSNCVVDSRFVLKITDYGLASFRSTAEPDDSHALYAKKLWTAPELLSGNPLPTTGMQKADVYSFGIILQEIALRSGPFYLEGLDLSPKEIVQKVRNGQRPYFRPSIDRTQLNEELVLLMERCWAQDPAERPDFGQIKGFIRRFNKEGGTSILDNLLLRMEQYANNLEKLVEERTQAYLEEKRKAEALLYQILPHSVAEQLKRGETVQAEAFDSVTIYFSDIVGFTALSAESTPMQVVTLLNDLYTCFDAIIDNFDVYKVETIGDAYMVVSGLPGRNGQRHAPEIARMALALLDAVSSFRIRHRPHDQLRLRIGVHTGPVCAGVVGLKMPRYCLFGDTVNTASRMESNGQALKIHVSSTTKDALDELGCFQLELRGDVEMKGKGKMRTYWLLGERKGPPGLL

Turning to `O=C1Cc2c([nH]c3ccc(Br)cc23)-c2ccccc2N1`, the Potency result in [1], in experiment [2], in [4], in [5], in [6] and in [8] was “inactive” throughout. The results for the Potency in [3] and in experiment [7] were 11.6 µM (active) and 50.1 µM (active), respectively.
As to `N#C/C(=C\c1ccc(O)c(O)c1)C(=O)NCCCNC(=O)/C(C#N)=C/c1ccc(O)c(O)c1`, the Potency result in [1], in [2], in experiment [3], in experiment [9], in experiment [10] and in experiment [11] was “inactive” throughout. The Potency result in experiment [12], in experiment [4] and in experiment [6] was “inactive” in each case. The Potency in [7] is 39.8 µM (active); in experiment [8], 0.597 µM (active).
In the case of `NC(C(=O)N[C@@H]1C(=O)N2C(C(=O)O)=C(Cl)CS[C@H]12)c1ccccc1` (some centres undefined), the Potency result in experiment [1], in experiment [2], in experiment [10], in [11], in experiment [12] and in [4] was “inactive” in each case. Further, the Potency entry in [13], in experiment [5], in experiment [6] and in experiment [7] was “inactive” each time. The result in experiment [14] was inactive.
For the compound `Nc1ncnc2c1c(-c1ccc(Oc3ccccc3)cc1)cn2C1CCCC1`, the Potency result in experiment [1], in [2], in experiment [12], in experiment [4], in experiment [13] and in experiment [6] was “inactive” throughout. Further, the Potency in experiment [3] is 1.64 µM (active); in experiment [9], 14.6 µM (active); in experiment [7], 79.4 µM (active); in experiment [8] it was 23.8 µM (active). For the same compound, the result in experiment [14] was inactive.
On to `Oc1cc(O)c2c(c1)O[C@H](c1ccc(O)c(O)c1)[C@@H](O)C2`, for which the Potency entry in [1], in experiment [2], in experiment [10], in [11], in [12] and in experiment [4] was “inactive” each time. Further, the Potency result in [13], in [5] and in [6] was “inactive” throughout. The outcome in [14] was inactive. In addition, the Potency in experiment [7] is 44.7 µM (active).
For the compound `CC(=O)[C@H]1CCC2C3CC=C4C[C@@H](OS(=O)(=O)O)CC[C@]4(C)C3CC[C@@]21C` (some centres undefined), the Potency entry in experiment [1], in experiment [2], in experiment [10], in experiment [11], in experiment [12] and in [4] was “inactive” in each case. Also, the Potency entry in experiment [13], in experiment [5], in [6], in experiment [7] and in [8] was “inactive” each time. In addition, the result in experiment [14] was inactive.
Turning to `C=CCN1CCc2c(cc(O)c(O)c2Cl)C(c2ccccc2)C1` (centres undefined), the Potency result in [1], in experiment [2], in [10], in experiment [11], in experiment [12] and in experiment [4] was “inactive” throughout. Moreover, the Potency entry in experiment [13], in [5] and in experiment [6] was “inactive” each time. Moreover, the outcome in experiment [14] was inactive. Moreover, the figures for the Potency in experiment [7] and in experiment [8] were 20 µM (active) and 18.9 µM (active), respectively.
Turning to `C#CC(N)CCC(=O)O` (centres undefined), the Potency entry in experiment [1], in experiment [2], in experiment [10], in experiment [11], in [12] and in experiment [4] was “inactive” each time. Moreover, the Potency result in experiment [13], in [5], in experiment [6], in experiment [7] and in [8] was “inactive” in each case. Moreover, in [14], the result was inactive.
As for `CN(CC[C@@H](Oc1ccc(C(F)(F)F)cc1)c1ccccc1)CC(=O)O`, the Potency result in experiment [1], in experiment [2], in experiment [10], in [11], in experiment [12] and in experiment [4] was “inactive” in each case. The Potency result in experiment [13], in experiment [5], in [6], in experiment [7] and in [8] was “inactive” throughout. In experiment [14], the result was inactive.
In the case of `CC(C)Cn1c(=O)n(C)c(=O)c2[nH]cnc21`, the Potency result in [1], in experiment [2], in experiment [10], in experiment [11], in experiment [12] and in experiment [4] was “inactive” in each case. For the same compound, the Potency result in [13], in experiment [5], in experiment [7] and in experiment [8] was “inactive” in each case. In experiment [14], the result was inactive. Moreover, the Potency in experiment [6] is 4.23 µM (active).
As to `CCCCCCCCCCCCCCSCC(=O)O`, the Potency result in experiment [1], in experiment [2], in experiment [10], in experiment [11], in [12] and in [4] was “inactive” in each case. Further, the Potency result in [13], in [5], in experiment [6] and in [7] was “inactive” throughout. The outcome in [14] was inactive. Besides, the Potency in experiment [8] is 11.9 µM (active).
